Source: PubChem BioAssay
Sampled rows, rich in hits. Any-hit rate of the full collection: about 3.4%.
proKLK7 act: proKLK7 (human) activation, primary screen; P49862; purified proKLK7, EDANS-DABCYL substrate fluorescence; 100% is mature enzyme control, 0% vehicle; activation, % at 7 µM; 370,000 tested, 0.9% active;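 active means activation above the mean of all tested compounds plus 3 SD, computed per campaign excluding outliers beyond control limits, cut at about 13% in these data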
PLC-beta3 inh: inhibitors of human phospholipase C beta3. Q01970. Purified PLC-beta3, fluorogenic substrate, fluorescence. inhibition, % at 12.2 µM. 370,000 tested, 0.18% active; in the data active means inhibition above about 11%
ADAM10 inh: ADAM10 inhibition, QFRET primary screen | recombinant ADAM10, EDANS/DABCYL FRET peptide cleavage, 3 h | inhibition, % at 7 µM | 370,000 tested, 0.62% active | AID 720582;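 active means inhibition above a per-campaign cutoff equal to the mean of compounds falling between control-based bounds plus 3 SD, cut at about 20% in these data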
PLCg1 inh: PLC-gamma1 (human) inhibition, primary screen; P19174; purified PLC-gamma1, fluorogenic substrate, fluorescence; inhibition, % at 12.2 µM; 370,000 tested, 0.84% active; in the data active means inhibition above about 9.5%
ADAM17 inh: ADAM17 inhibition, QFRET primary screen. recombinant ADAM17, EDANS/DABCYL FRET peptide cleavage. 370,000 tested, 0.83% active. P78536. inhibition, % at 6.95 µM;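 active means inhibition above the mean of compounds lying between control limits plus 3 SD, set per campaign, cut at about 8.5% in these data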
Target sequence (P78536 215-824 limits assumed): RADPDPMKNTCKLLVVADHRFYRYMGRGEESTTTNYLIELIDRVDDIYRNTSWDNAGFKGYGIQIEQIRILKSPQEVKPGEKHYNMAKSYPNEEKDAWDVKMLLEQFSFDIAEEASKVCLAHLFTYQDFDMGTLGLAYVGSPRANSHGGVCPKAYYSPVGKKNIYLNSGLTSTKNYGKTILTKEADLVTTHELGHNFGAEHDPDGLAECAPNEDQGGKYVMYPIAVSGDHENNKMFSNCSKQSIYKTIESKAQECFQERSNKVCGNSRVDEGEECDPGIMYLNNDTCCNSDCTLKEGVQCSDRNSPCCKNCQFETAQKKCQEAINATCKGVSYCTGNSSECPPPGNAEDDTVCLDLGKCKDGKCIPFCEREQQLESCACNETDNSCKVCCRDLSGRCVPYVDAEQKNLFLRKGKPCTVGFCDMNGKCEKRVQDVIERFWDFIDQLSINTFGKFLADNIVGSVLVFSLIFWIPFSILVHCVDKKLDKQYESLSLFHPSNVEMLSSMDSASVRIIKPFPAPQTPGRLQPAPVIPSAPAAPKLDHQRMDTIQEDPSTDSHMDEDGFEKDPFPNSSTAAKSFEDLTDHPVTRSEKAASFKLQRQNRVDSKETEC
HGIII-sPLA2 inh: Inhibits HGIII-sPLA2 liposome hydrolysis, primary screen; AID 743126; Q9NZ20; 370,000 tested, 0.56% active; QFRET BODIPY PC-A2 liposome hydrolysis, fluorescence; inhibition, % at 12.2 µM;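 active means inhibition above mean plus 3 SD of compounds lying within the high and low control bounds, cut at about 19% in these data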
proKLK7 act conf: proKLK7 activation, confirmation; shares compounds with proKLK7 act; purified proKLK7, EDANS-DABCYL substrate fluorescence; scaled: vehicle 0, mature enzyme 100; activation, % at 7 µM; 3,200 tested, 68% active; AID 686949;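 active means activation, as change over the incubation, above the mean of all tested compounds plus 3 SD, cut at about 13% in these data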
EDANS-DABCYL int: counter-screen for kallikrein-7 activators: EDANS-DABCYL optical interference | EDANS-DABCYL substrate fluorescence interference, no enzyme, 4 h; solvent 0%, active enzyme control 100% | shares compounds with proKLK7 act | AID 686952 | 3,200 tested, 80% active | activation, % at 7 µM;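 active means activation above the all-compound mean plus 3 SD, ignoring values outside control-based bounds, cut at about 4.8% in these data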;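 further: value is the 4 h activation minus the activation read at time zero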
K7 EDANS ctr: counter-screen for kallikrein-7 activators: EDANS-DABCYL interference, dose response | shares compounds with proKLK7 act | EDANS-DABCYL peptide fluorescence interference, no enzyme | EC50, µM | 250 tested, 20% active;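 active means compounds that raise the fluorescence signal in this interference counterscreen, with EC50 at or below 10 µM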;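 further: intact quenched peptide substrate alone read at 355 nm excitation and 520 nm emission; signal is fluorescence gain from T0 to T4 after four hours at room temperature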
A number is an active result; – = inactive; · = no result given.

SMILES	proKLK7 act	PLC-beta3 inh	ADAM10 inh	PLCg1 inh	ADAM17 inh	HGIII-sPLA2 inh	proKLK7 act conf	EDANS-DABCYL int	others
COC(=O)c1cc(C(c2ccccc2O)C2CCC(C)(C)O2)n2ccccc12 (stereo not given)	36	–	–	–	–	–	–	–
O=C(CSc1nc(-c2ccccc2)cc(=O)[nH]1)Nc1ccccc1	–	–	–	–	–	–	·	·
CCc1cc2c(=O)nc3n(c2s1)Cc1ccccc1/C3=C(/O)c1ccccc1Cl	13.5	–	–	–	–	–	16.1	23.4
Cc1c(Cl)c(=O)oc2cc(OCC(=O)N3CCCC(C)C3)ccc12 (stereo not given)	45	–	–	–	–	–	70	69
CC1CCN(C(=O)c2cc3c(=O)n4ccccc4nc3s2)CC1	23.3	–	–	–	–	–	23.1	25.9
O=S(=O)(c1cccc(-c2cn3cccnc3n2)c1)N1CCOCC1	30.2	–	–	–	–	–	70.9	66.7
CCc1cc2c(=O)c(-c3ccc4c(c3)OCCO4)coc2c(CN2CCCCC2C)c1O (stereo not given)	16	–	–	–	–	–	–	–
CCOC(=O)[C@@]12CCCC3=C1N(CCC3)C(=O)[C@H]2CC(=O)N1CCCCC1	–	–	–	–	–	–	·	·
Cc1cccc(C)c1-n1c(SCC(=O)NCc2ccco2)nc2ccccc2c1=O	–	–	–	–	–	–	·	·
C=CCNC(=O)CN(C(=O)c1csc2ccc(Cl)cc12)c1cccc(Br)c1	–	–	–	–	–	–	·	·
CCc1c(C)nc(SCC(=O)CC(=O)OC(C)C)c(C#N)c1C	48.2	–	–	–	–	–	26.5	24.1
Cc1ccc(C(=O)Nc2cccc([N+](=O)[O-])c2)cc1S(=O)(=O)Nc1ccc(C(=O)O)cc1	–	–	–	–	–	–	·	·
CC[C@@H]1C(c2cccc(C)c2)=NN(c2ccccc2)[C@H]1C(=O)N1CCOC1=O	41	–	–	–	–	–	56	52
COc1ccc(-c2nc3cnccn3c2Nc2ccc(C)cc2)cc1	–	–	–	–	–	–	·	·
CNC(=O)c1cc2c(cn1)[nH]c1ccccc12	32	–	–	–	–	–	–	4.4
CC(=O)Oc1ccc2cc(-c3ccccc3)c(=O)oc2c1	216.1	–	–	–	–	–	564.9	570.3
OCCCCc1nccc2c1[nH]c1ccccc12	36	–	–	–	–	–	29	37
C=CCN1C(=O)[C@@H](CC(=O)NCc2ccccc2)[C@]2(C(=O)OCC)CCCCC/C=C/12	–	–	–	–	–	–	·	·
Cc1cc(-c2ccccc2)c(C#N)c(SCC(N)=O)n1	–	–	–	–	–	–	·	·
CCN(CC(=O)NC1CCS(=O)(=O)C1)C(=O)COc1ccccc1-c1ccccc1 (stereo not given)	–	–	–	–	–	–	·	·
Cc1ccccc1/C=N/Nc1nc2ccccc2[nH]1	–	–	–	–	–	–	·	·
CCN(C(=O)C1CCCN(c2nnc(-n3cccc3)s2)C1)c1ccccc1C (stereo not given)	–	–	–	–	–	–	·	·
CCOC(=O)N1CCN(C(=O)C[C@H]2C[C@@]3(C(=O)OC)C(=C[C@H](C4CCCC4)O[C@@H]3C)N(Cc3ccc(Cl)cc3Cl)C2=O)CC1	–	–	–	–	–	–	·	·
Cc1cc(C)c2cc(C#N)c(NCCCNC(=O)CCC(=O)O)nc2c1	15.3	–	–	–	–	–	20.3	22.2
COc1ccc2c(c1)C(NC(=O)C(F)(F)F)CC21CCCCC1 (stereo not given)	–	–	–	–	–	–	·	·
SMILES	proKLK7 act	PLC-beta3 inh	ADAM10 inh	PLCg1 inh	ADAM17 inh	HGIII-sPLA2 inh	proKLK7 act conf	EDANS-DABCYL int	others
Cc1cccn2c(=O)c3cc(C(=O)NCCN4CCOCC4)n(C)c3nc12	18.7	–	–	–	–	–	–	–
Cc1ccc2cc3cc(C(=O)NCCCN4CC(C)CC(C)C4)oc3nc2c1 (stereo not given)	30	–	–	–	–	–	–	–
Cc1cc(NC(=O)COC(=O)c2ccccc2NCCO)no1	33.7	–	–	–	–	–	26.8	23.8
CCc1ccccc1-c1cc(C(=O)OC)c2n(c1=O)CCC2	–	–	–	–	–	–	·	·
C=CCn1c(COc2ccc(C)cc2)nnc1SCC(=O)Nc1cc(Cl)cc(Cl)c1	–	–	–	–	–	–	·	·
CC(=O)Nc1nc2ncccn2c1-c1ccc(F)c(F)c1	21	–	–	–	–	–	27	26
NC(=O)c1ccc(NC(=O)CSc2nnc(-c3ccccc3)n2-c2ccccc2)cc1	–	–	–	–	–	–	·	·
C=CCN1[C@H](C#N)[C@@H](c2ccccc2)[C@H]1CO	–	–	–	–	–	–	·	·
C=CCNc1sc(C(=O)c2ccccc2)c(N)c1C#N	–	–	–	–	–	–	·	·
CN(C)c1c(-c2ccccc2)cc(-c2ccccc2)[nH]c1=O	16	–	–	–	–	–	–	4.9
CCOc1ccc(Oc2c(Cl)c(Br)nn(Cc3cccc4ccccc34)c2=O)cc1	–	–	–	–	–	–	·	·
CN(C)CCCNC(=O)CC1C[C@H](C(=O)N2CCCCC2)[C@@]2(CCc3ccccc3)c3[nH]c4ccccc4c3CCN2C1=O (stereo not given in full)	–	–	–	–	–	–	·	·
CC(=O)c1cccc(NC(=O)c2onc(C)c2Cl)c1	–	–	–	–	–	–	·	·
COCCn1c(=NC(=O)c2ccc(S(=O)(=O)N3CCc4ccccc4C3)cc2)sc2cc(S(N)(=O)=O)ccc21	304.8	–	–	–	–	–	63.0	80.0
C=CCOc1c2ccc(C(=O)NCc3ccccc3OC)cc2nn1C	14	–	–	–	–	–	–	15
COc1cccc2cccc(/C=N/n3cnnc3)c12	15	–	–	–	–	–	15	10	K7 EDANS ctr=–
CCC(C)NC(=O)CN1c2cccc3cccc(c23)S1(=O)=O (stereo not given)	14	–	–	–	–	–	–	9.6
CCCOc1ccc(-c2c(C(=O)N/N=C/c3ccc(OC)cc3)nnn2-c2nonc2N)cc1	57	–	–	–	–	–	–	–
COc1cccc2[nH]c3c(=O)n(CCN(C)C)cnc3c12	49.2	–	–	–	–	–	14.6	13.8
CC1(C(=O)OCC(=O)NC(=O)c2ccccc2)CC1(Cl)Cl (stereo not given)	–	–	–	–	–	–	·	·
COCCCN1C(=O)C(CC(=O)NC2CCCCC2)CC(C(=O)N2CCCCCC2)=C1C (stereo not given)	83	–	–	–	–	–	–	–
CC[C@@H](NS(=O)(=O)c1ccc(C)cc1)C(=O)Oc1ccc2c3c(c(=O)oc2c1)CCC3	241	–	–	–	–	–	534	473
CCOC(=O)[C@]12CCCC3=C1N(CCC3)C(=O)[C@@H](CC(=O)N1CCCC1)C2	–	–	–	–	–	–	·	·
